One may read the inhibition as the percentage by which the read-out fell short of the control.

For some of these results: Entries with a potency or affinity are not part of this list. Activity calls are given as the source filed them.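 Rule for the calls, unless noted: active = signal rise over 3 SD above mean of control wells given weak agonist, in both repeats and first screen; inactive = the rest.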

Our source for the outcome, inhibition and potentiation values is PubChem BioAssay.

The test system of experiment [1] is TRPC4 beta (transient receptor potential cation channel C4), mouse. Nature of the experiment: TRPC4 cation channel opening, retest – cell-based, Fluo4 calcium, HEK293 TRPC4beta/mu-opioid, duplicates, 10 µM, confirmation (AID 2426;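 active = fluorescence ratio normalized to control raised more than 50% in primary screen plus both repeat runs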). Conditions: Fluo4 calcium fluorescence, at 10 µM; hits give high values.
Experiment [2] deals with transient receptor potential cation channel C4 beta (TRPC4), mouse. Nature of the experiment: TRPC4 cation channel opening, second retest – cell-based, second round, Fluo4, HEK293 TRPC4beta/mu-opioid, 1 µM, confirmation (AID 2461;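 active = primary screen active and over 50% activation in each of two duplicate runs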). Conditions: Fluo4 calcium fluorescence, at 1 µM; hits give high values.
The subject of experiment [3] is TRPC4 (transient receptor potential cation channel C4 beta), mouse. Nature of the experiment: potentiation of DAMGO EC20 TRPC4 response – cell-based, second round, Fluo-4, HEK293 TRPC4beta/mu-opioid, 1 µM, confirmation (AID 2554;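 active = primary screen hit whose fluorescence ratio, in both repeats, exceeds the weak agonist control mean by 3 SD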). Conditions: DAMGO EC20, Fluo-4 calcium flux, at 1 µM; hits give high values.
Experiment [4] relates to TRPC4 beta (transient receptor potential cation channel C4), mouse. Nature of the experiment: potentiation of DAMGO EC20 TRPC4 response – cell-based, Fluo-4, HEK293 TRPC4beta/mu-opioid, confirmation (AID 2555;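 active = primary screen hit whose calcium fluorescence ratio, in both repeats, exceeds the weak agonist control mean by 3 SD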). The settings on record: DAMGO EC20, Fluo-4 calcium flux, at 10 µM; hits give high values.
Experiment [5] addresses Short transient receptor potential channel 4 (Mus musculus) (UniProt Q9QUQ5). Nature of the experiment: blockers of DAMGO-evoked TRPC4 calcium flux – cell-based, Fluo4, HEK293 TRPC4beta/mu-opioid, confirmation (AID 2636;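 active = calcium signal cut by more than 3 SD below the full-agonist control yet still positive, in both repeats and the earlier primary screen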). The settings on record: at 10 µM; hits give high values. In general terms: Calcium flux is commonly read through the fluorescence of an indicator in the cells.

Experiment [6] has the same target. Nature of the experiment: blockers of DAMGO-evoked TRPC4 calcium flux – cell-based, second round, Fluo4, HEK293 TRPC4beta/mu-opioid, 1 µM, confirmation (AID 2637;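 active = calcium signal ratio cut to more than 3 SD under the fully stimulated control mean yet still positive, in both repeats and the primary screen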;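 for inhibition: percent of integrated ratio relative to wells lacking test compound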). The settings on record: at 1 µM; hits give high values.
For experiment [7] the target is unchanged. Nature of the experiment: calcium entry via TRPC4 opening agents – cell-based, HEK293 TRPC4/mu-opioid, Fluo-4 calcium, dose response (AID 434937;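 active = primary screen activator hit with a dose response curve and TRPC4 channel activation at any tested dose; inactive = no activation, no dose response, or not a primary hit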).
The target is the same in experiment [8]. Nature of the experiment: potentiation of DAMGO-evoked TRPC4 calcium signal – cell-based, HEK293 TRPC4/mu-opioid, Fluo-4 calcium, EC20 DAMGO, dose response (AID 434941;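 active = earlier screen potentiator hit that boosts the TRPC4 ion channel at some dose, with a dose response; inactive = no potentiation, no dose response, or not a prior hit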;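 note: calcium entry triggered by an EC20 dose of DAMGO at the co-expressed mu-opioid receptor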).
Experiment [9] concerns the target Short transient receptor potential channel 6 (Mus musculus) (UniProt Q61143). Nature of the experiment: TRPC6 blockade by TRPC4 inhibitor hits – cell-based, HEK293, membrane potential dye, duplicate, selectivity assay for TRPC4 inhibitor project, confirmation (AID 434948;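 active = active in primary screen and both duplicates, each dropping signal beyond three positive-control SD with fluorescence still positive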). Conditions: HEK293 TRPC6, membrane potential dye fluorescence, at 10 µM; inhibition: hits give high values, stimulated with maximal-effect acetylcholine unless noted; outcome: stimulated with maximal-effect acetylcholine unless noted.

Experiment [10] shares this target. Nature of the experiment: TRPC6 opening by TRPC4 activator hits – cell-based, HEK293, membrane potential dye, duplicate, selectivity assay for TRPC4 activator project, confirmation (AID 434950;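 active = membrane potential signal rise above negative control mean plus 3 SD in both duplicates, also active in the earlier TRPC4 screen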). The settings on record: HEK293 TRPC6, membrane potential fluorescence, at 10 µM; activation: hits give high values; outcome: activation.
For experiment [11] the target is unchanged. Nature of the experiment: positive modulators of mouse TRPC6 channel – HEK293 cells, membrane potential dye, duplicate, selectivity assay for TRPC4 potentiator project, confirmation (AID 434952;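 active = compound raising the membrane signal above positive-control mean plus 3 SD in both repeats, and a primary screen hit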). The settings on record: HEK293 TRPC6, membrane potential dye fluorescence, at 10 µM; maximal acetylcholine added after compound unless noted.
Experiment [12] concerns the target Short transient receptor potential channel 4 (Mus musculus) (UniProt Q9QUQ5). Nature of the experiment: calcium flux activators in TRPC4/5HT1a cells, counter-screen for TRPC4 activator project, cell-based, second counter screen, HEK293 TRPC4/5HT1a, Fluo-4 (AID 434977;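 active = calcium signal rise above buffer-control mean plus 5 SD in both duplicates, and also a hit in the primary screen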). Conditions: Fluo-4 calcium flux, at 10 µM; hits give high values.
Experiment [13] can be described thus: serotonin-gated TRPC4 signal block – cell-based, second counter screen, HEK293 TRPC4/5HT1a, Fluo-4, counter-screen for TRPC4 inhibitor project, confirmation (AID 434978;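 active = primary screen active whose calcium signal fell more than 3 SD beyond the full-serotonin control mean in both duplicate plates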;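 for outcome: serotonin given first at submaximal then at maximal dose after compound preincubation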). The settings on record: Fluo-4 calcium flux, at 10 µM; inhibition: hits give high values, serotonin added to trigger calcium flux unless noted; outcome: serotonin added to trigger calcium flux unless noted. In general terms: The purpose of a counterscreen is to sort out artefacts and off-target activity.

Experiment [14] has as its system TRPC4 (mouse), co-expressed with 5HT1a in HEK293. Nature of the experiment: enhancement of serotonin-evoked TRPC4 response – cell-based, second counter screen, HEK293 TRPC4/5HT1a, Fluo-4, counter-screen for TRPC4 potentiator project, confirmation (AID 434979). Conditions: Fluo-4 calcium flux, at 10 µM; outcome: serotonin added at its EC20 dose unless noted; potentiation: hits give high values, serotonin added at its EC20 dose unless noted.

Experiment [15] is described as follows: nonspecific calcium rise without TRPC4 – cell-based, HEK293 mu-opioid receptor line, counter-screen for TRPC4 activator project, confirmation (AID 449723;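 active = hit in primary screen, with calcium signal over 5 SD above buffer well mean in both duplicates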;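 note: counter screen cells carry the mu-opioid receptor alone and lack TRPC4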). Conditions: HEK293 mu-opioid cells, Fluo-4 calcium fluorescence, at 10 µM; hits give high values.
Experiment [16] can be described thus: nonspecific potentiation of DAMGO calcium response – cell-based, HEK293 mu-opioid receptor line, counter-screen for TRPC4 allosteric potentiator project, confirmation (AID 449724;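 active = calcium signal rise more than 3 SD above the low-dose agonist control mean, in both duplicate plates and the primary screen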;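 note: HEK293 cells carrying mu-opioid receptor only with no TRPC4 channel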). Conditions: HEK293 mu-opioid receptor cells, Fluo-4 calcium flux, at 10 µM; compound added before EC20 DAMGO stimulus unless noted.
The target of experiment [17] is Short transient receptor potential channel 4 (Mus musculus) (UniProt Q9QUQ5). Nature of the experiment: block of DAMGO-driven TRPC4 calcium entry – cell-based, HEK293 TRPC4/mu-opioid, Fluo-4 calcium, dose response (AID 434942;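 active = primary screen inhibitor hit that blocks the TRPC4 channel at some tested dose, yielding a dose curve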).
Sequence of Short transient receptor potential channel 4 (Mus musculus) (Q9QUQ5 whole entry, looked up): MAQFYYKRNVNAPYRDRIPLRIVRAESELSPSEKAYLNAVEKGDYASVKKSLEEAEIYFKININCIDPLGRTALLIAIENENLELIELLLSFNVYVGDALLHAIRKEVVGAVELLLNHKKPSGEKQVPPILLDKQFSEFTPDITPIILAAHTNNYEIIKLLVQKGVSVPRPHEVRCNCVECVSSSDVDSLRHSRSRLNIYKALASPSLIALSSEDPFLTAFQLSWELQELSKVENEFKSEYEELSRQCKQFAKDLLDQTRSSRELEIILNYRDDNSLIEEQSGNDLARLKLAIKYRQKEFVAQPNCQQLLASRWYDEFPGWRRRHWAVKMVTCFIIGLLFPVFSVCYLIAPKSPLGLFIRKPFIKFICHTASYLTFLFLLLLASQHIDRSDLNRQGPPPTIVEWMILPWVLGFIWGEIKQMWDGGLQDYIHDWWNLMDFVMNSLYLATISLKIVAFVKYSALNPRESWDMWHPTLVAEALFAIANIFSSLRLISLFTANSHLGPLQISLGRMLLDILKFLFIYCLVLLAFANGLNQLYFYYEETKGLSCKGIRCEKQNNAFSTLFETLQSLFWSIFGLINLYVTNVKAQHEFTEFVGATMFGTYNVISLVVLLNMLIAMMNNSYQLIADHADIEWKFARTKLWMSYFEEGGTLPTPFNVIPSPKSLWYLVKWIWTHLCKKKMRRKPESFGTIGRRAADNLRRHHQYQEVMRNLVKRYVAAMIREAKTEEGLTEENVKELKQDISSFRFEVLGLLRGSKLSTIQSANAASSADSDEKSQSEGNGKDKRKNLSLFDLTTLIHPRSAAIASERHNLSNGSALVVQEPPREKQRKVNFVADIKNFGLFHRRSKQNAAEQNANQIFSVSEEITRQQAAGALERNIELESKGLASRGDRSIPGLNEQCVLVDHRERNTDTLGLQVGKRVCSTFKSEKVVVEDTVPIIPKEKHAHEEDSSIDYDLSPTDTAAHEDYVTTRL

Sequence of Short transient receptor potential channel 6 (Mus musculus) (Q61143 whole entry, looked up): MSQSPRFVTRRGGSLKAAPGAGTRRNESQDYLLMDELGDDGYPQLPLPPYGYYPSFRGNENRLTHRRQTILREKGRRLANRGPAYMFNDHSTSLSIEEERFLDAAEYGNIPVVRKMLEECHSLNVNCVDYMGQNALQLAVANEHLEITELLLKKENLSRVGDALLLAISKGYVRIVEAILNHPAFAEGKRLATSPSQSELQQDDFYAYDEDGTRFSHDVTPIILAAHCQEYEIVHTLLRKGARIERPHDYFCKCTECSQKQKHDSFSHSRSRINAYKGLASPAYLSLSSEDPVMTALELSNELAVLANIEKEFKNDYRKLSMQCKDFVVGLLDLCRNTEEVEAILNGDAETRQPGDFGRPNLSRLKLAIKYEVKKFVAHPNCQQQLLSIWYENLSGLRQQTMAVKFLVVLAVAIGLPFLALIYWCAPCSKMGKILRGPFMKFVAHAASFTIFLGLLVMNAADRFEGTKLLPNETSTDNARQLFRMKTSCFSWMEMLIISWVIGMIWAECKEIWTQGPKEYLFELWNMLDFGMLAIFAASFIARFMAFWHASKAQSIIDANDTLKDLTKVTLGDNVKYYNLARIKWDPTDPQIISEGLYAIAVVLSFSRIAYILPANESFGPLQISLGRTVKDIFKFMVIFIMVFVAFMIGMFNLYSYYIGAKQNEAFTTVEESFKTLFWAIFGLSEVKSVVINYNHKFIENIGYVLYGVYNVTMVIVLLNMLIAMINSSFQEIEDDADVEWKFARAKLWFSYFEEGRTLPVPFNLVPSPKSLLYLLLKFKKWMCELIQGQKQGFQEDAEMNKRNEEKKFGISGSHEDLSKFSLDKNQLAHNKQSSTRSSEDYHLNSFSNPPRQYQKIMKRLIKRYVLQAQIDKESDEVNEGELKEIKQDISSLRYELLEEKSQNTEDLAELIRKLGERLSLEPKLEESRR

In the case of `CC(Cc1ccccc1Sc1ccccc1O)N(C)C` (stereo unspecified), the result in experiment [1], in experiment [2], in experiment [3], in experiment [4], in experiment [7] and in experiment [8] was inactive. Also, the compound was called inactive in experiment [10], in experiment [11], in experiment [12], in experiment [14], in experiment [15] and in experiment [16]. For the same compound, the inhibition in experiment [5] was 99% (active); in experiment [6] it was 70% (active); in [9], 50.5% (active); in experiment [13] it was 33% (active).
Regarding `CCNc1cc(N2CCNCC2)ccc1[N+](=O)[O-]`, the result in [1], in [2], in [5], in experiment [6], in experiment [7] and in experiment [8] was inactive. The outcome in [17], in experiment [9], in [10], in experiment [11], in [12] and in experiment [13] was inactive. The result in experiment [15] and in [16] was inactive. The results for the potentiation in [3], in experiment [4] and in [14] were 35% (active), 19% (active) and 17.7% (active), respectively.
For `Cc1cccc(N2CCc3c2nc2ccccc2c3N)c1`, the outcome in experiment [1], in experiment [2], in experiment [3], in [4], in experiment [7] and in experiment [8] was inactive. Moreover, the compound was classed as inactive in experiment [9], in [10], in [11], in experiment [12], in [14] and in [15]. In experiment [16], the result was inactive. Also, the inhibition was 67% (active) in [5], 51% (active) in experiment [6] and 24.6% (active) in experiment [13].
In the case of `CCN(CC)c1ccc([N+](=O)[O-])c2cccnc12`, the outcome in [1], in experiment [2], in experiment [3], in experiment [4], in experiment [6] and in experiment [7] was inactive. Also, the outcome in experiment [8], in experiment [9], in experiment [10], in experiment [11], in experiment [12] and in experiment [14] was inactive. The result in [15] and in [16] was inactive. Moreover, the results for the inhibition in experiment [5] and in experiment [13] were 93% (active) and 28% (active), respectively.
Regarding `COc1ccc(C)cc1NC1=NC(C)(C)CS1`, the outcome in experiment [1], in experiment [2], in [3], in experiment [4], in experiment [7] and in [8] was inactive. The compound was called inactive in experiment [9], in experiment [10], in [11], in [12], in [13] and in [14]. Besides, the result in experiment [15] and in [16] was inactive. For the same compound, the inhibition is 89% (active) in [5] and 42% (active) in experiment [6].
With `COc1ccc2[nH]cc(CCN(C)C)c2c1`, the outcome in experiment [1], in [2], in experiment [4], in experiment [5], in experiment [6] and in experiment [7] was inactive. Also, the outcome in experiment [17], in experiment [10], in experiment [12] and in experiment [15] was inactive. Also, the potentiation in experiment [3] is 7% (active). In addition, the outcome in [9], in experiment [11], in [13], in experiment [14] and in [16] was “inactive [setting not given]” in each case.
As to `CCOC(=O)C1(CCc2ccccc2)CCN(Cc2ccco2)CC1`, the result in [1], in [2], in [3], in experiment [4], in experiment [6] and in [7] was inactive. In addition, the outcome in experiment [8], in [9], in [10], in experiment [11], in experiment [12] and in experiment [13] was inactive. In addition, the result in [14], in experiment [15] and in [16] was inactive. Moreover, in [5], the inhibition is 94% (active).
`Cc1ccsc1C(=O)C1CCCN(Cc2ccccc2O)C1` (stereo unspecified): the result in [1], in [2], in experiment [3], in experiment [4], in experiment [6] and in experiment [7] was inactive. For the same compound, the outcome in experiment [8], in experiment [9], in experiment [10], in experiment [11], in experiment [12] and in experiment [14] was inactive. The result in experiment [15] and in [16] was inactive. Further, the inhibition in [5] is 84% (active); in experiment [13], 44.9% (active).
For `CCOC(=O)C1(c2ccccc2)CCN(CC(=O)Nc2ccc(C)cc2)CC1`, the outcome in experiment [1], in experiment [2], in [3], in experiment [4], in [6] and in experiment [7] was inactive. The result in [8], in experiment [10], in experiment [12] and in experiment [15] was inactive. In addition, in experiment [5], the inhibition is 80% (active). Further, the outcome in experiment [9], in experiment [11], in experiment [13], in experiment [14] and in experiment [16] was “inactive [setting not given]” throughout.
For the compound `COc1cccc(O)c1CN1CCCC(C(=O)c2sccc2C)C1` (stereo unspecified), the outcome in [1], in experiment [2], in experiment [3], in experiment [4], in experiment [7] and in [8] was inactive. In addition, the result in [9], in experiment [10], in [11], in experiment [12], in experiment [14] and in experiment [15] was inactive. In [16], the outcome was inactive. The results for the inhibition in experiment [5], in [6] and in [13] were 94% (active), 40% (active) and 29.8% (active), respectively.
`COC(=O)C(Cc1ccc(N(CCCl)CCCl)cc1)N=Cc1ccccc1O` (stereo unspecified): the result in experiment [1], in [2], in experiment [3], in [4], in experiment [5] and in experiment [6] was inactive. In addition, the result in experiment [7], in experiment [8], in experiment [17], in experiment [9], in experiment [10] and in experiment [11] was inactive. Further, the result in experiment [12], in experiment [13], in experiment [14], in experiment [15] and in experiment [16] was inactive.
Consider `Oc1c(Br)cc(Br)cc1CN1CCN(Cc2ccccc2)CC1`, for which the outcome in [1], in experiment [2], in experiment [3], in [5], in [6] and in experiment [7] was inactive. For the same compound, the outcome in [8], in experiment [17], in [10], in experiment [12] and in [15] was inactive. The potentiation in [4] is 44% (active); in experiment [14] it was 20.2% [hits give high values] (active). Moreover, the outcome in experiment [9], in experiment [11], in experiment [13] and in experiment [16] was “inactive [setting not given]” in each case.
Regarding `CCOC(=O)C(O)(c1ccc(NC(=S)NC(=O)c2ccc(Cl)cc2Cl)c(C)c1)C(F)(F)F` (stereo unspecified), the outcome in experiment [1], in experiment [2], in experiment [3], in experiment [5], in [6] and in experiment [7] was inactive. Also, the result in experiment [17], in [9], in [10], in [11], in experiment [12] and in [13] was inactive. In addition, the result in experiment [15] and in experiment [16] was inactive. For the same compound, the values for the potentiation in experiment [4] and in experiment [14] were 31% (active) and 28.1% (active), respectively.
